Assay results from PubChem BioAssay (Tox21).
Values without a mark were called inactive. Records with an inconclusive call do not appear. Where a call stands in place of a potency, no number is given. Active and inactive are the calls of the source. Unless noted, calls come from the whole dose curve; as a rule, active = well fitted curve in the direction sought with a large enough effect in the repeat runs; inconclusive = weak or mixed curves; inactive = no such curve, though single readings can be large; an effect the other way counts as inactive or inconclusive.

Key:
[1] = qHTS assay for small molecules that induce genotoxicity in human embryonic kidney cells expressing luciferase-tagged ATAD5 (AID 651632); note: nearly all actives have a fitted effect of over 15% in size
In short: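 Luminescence read-out: after 16 hr compound exposure at 37C, ATAD5-luciferase HEK293T cells received Amplite, 30 min RT, then CCD imaging. A rise in signal marks genotoxic stress.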

[2] = qHTS assay for small molecule agonists of the p53 signaling pathway - cell viability (AID 651633; calls by dose curve;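 note: p53RE-bla HCT reporter cells with a stable beta-lactamase p53 reporter; series mostly up to about 83 µM; nearly all actives have a fitted effect of over 30% in size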)
In short: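 p53RE-bla cells were treated with compound for 16 hours at 37 C. Cytotoxicity was then measured as CellTiter-Glo luminescence after 30 min at room temperature.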

[3] = qHTS assay for small molecule disruptors of the mitochondrial membrane potential (AID 720635); note: potency is the fitted concentration of half-maximal effect
In short: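 HepG2 cells exposed to compound 1 hr at 37C, then Mito-MPS dye 30 min. Ratio read of aggregate (540/590 nm) versus monomer (490/535 nm) fluorescence.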

[4] = qHTS assay to test for compound auto fluorescence at 590 nm (red) in HepG2 cells (AID 720674)
In short: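 Seeding: 2,000 HepG2 cells/well, MEM/10% FBS, overnight 37 C. Dosing: compound vs DMSO. Incubation: 1 hr, 37 C, 5% CO2. Read: fluorescence 540 ex/590 em, Rose Bengal sodium as red reference.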

[5] = qHTS assay to test for compound auto fluorescence at 535 nm (green) in HepG2 cells (AID 720675)
[6] = qHTS assay to test for compound auto fluorescence at 460 nm (blue) in HEK293 cells (AID 720678)
In short: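 HEK293, 2,000 cells/well, 10% dialyzed FBS; attach 4-5 hr 37C; pin compound or DMSO; o/n 37C/5% CO2; fluorescence 405/460 nm; triamterene-equivalent units.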

[7] = qHTS assay to test for compound auto fluorescence at 590 nm (red) in HEK293 cells (AID 720679)
In short: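 Intensity at 540nm excitation and 590nm emission is reported as Rose Bengal sodium-equivalent autofluorescence. Measurements followed overnight exposure (37C, 5% CO2) of HEK293 cells, 2,000 per well, to 23 nL compound.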

[8] = qHTS assay to test for compound auto fluorescence at 535 nm (green) in HEK293 cells (AID 720680)
[9] = qHTS assay to test for compound auto fluorescence at 460 nm (blue) in HEK293 cell free culture (AID 720681)
In short: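 Compounds were added to cell-free DMEM with 10% FBS and fluorescence read directly. The blue channel used 405 nm excitation and 460 nm emission, with triamterene as the reference fluorophore.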

[10] = qHTS assay to test for compound auto fluorescence at 535 nm (green) in HEK293 cell free culture (AID 720682)
In short: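 Green-channel intensity (Ex/Em 485/535 nm) was recorded from compound-treated wells containing only DMEM with 10% FBS. Fluorescein provided the equivalency standard.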

[11] = qHTS assay to test for compound auto fluorescence at 590 nm (red) in HEK293 cell free culture (AID 720683)
In short: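 Cell-free wells of DMEM with 10% FBS received compound, and intrinsic fluorescence was read at excitation/emission 540/590 nm. Values expressed as equivalence to Rose Bengal sodium.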

[12] = qHTS assay to test for compound auto fluorescence at 590 nm (red) in HepG2 cell free culture (AID 720684)
In short: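 Auto fluorescence equivalency versus Rose Bengal sodium, red channel Ex/Em 540/590 nm; compounds in cell-free MEM/10% FBS; DMSO vehicle control.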

[13] = qHTS assay to test for compound auto fluorescence at 460 nm (blue) in HepG2 cell free culture (AID 720685)
In short: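 Cell-free plates of MEM plus 10% FBS received 23 nL compound or DMSO vehicle; blue-channel (405/460 nm) intensity scored against triamterene as reference fluorophore.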

[14] = qHTS assay to test for compound auto fluorescence at 535 nm (green) in HepG2 cell free culture (AID 720686)
[15] = qHTS assay to test for compound auto fluorescence at 460 nm (blue) in HepG2 cells (AID 720687)
In short: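 HepG2 cells in MEM with 10% FBS, attached overnight at 37 C, were exposed to compound or DMSO for 1 hr at 37 C, 5% CO2. Blue fluorescence was read at 405/460 nm, with triamterene as reference fluorophore.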

[16] = target: Glucocorticoid receptor (Homo sapiens) (UniProt P04150); assay: qHTS assay to identify small molecule agonists of the glucocorticoid receptor (GR) signaling pathway (AID 720691; active = well fitted activation curve with a large enough effect in the signal ratio in the repeat runs, not every such curve was filed as active; the % refers to the signal ratio)
Sequence of Glucocorticoid receptor (Homo sapiens) (P04150 whole entry, looked up): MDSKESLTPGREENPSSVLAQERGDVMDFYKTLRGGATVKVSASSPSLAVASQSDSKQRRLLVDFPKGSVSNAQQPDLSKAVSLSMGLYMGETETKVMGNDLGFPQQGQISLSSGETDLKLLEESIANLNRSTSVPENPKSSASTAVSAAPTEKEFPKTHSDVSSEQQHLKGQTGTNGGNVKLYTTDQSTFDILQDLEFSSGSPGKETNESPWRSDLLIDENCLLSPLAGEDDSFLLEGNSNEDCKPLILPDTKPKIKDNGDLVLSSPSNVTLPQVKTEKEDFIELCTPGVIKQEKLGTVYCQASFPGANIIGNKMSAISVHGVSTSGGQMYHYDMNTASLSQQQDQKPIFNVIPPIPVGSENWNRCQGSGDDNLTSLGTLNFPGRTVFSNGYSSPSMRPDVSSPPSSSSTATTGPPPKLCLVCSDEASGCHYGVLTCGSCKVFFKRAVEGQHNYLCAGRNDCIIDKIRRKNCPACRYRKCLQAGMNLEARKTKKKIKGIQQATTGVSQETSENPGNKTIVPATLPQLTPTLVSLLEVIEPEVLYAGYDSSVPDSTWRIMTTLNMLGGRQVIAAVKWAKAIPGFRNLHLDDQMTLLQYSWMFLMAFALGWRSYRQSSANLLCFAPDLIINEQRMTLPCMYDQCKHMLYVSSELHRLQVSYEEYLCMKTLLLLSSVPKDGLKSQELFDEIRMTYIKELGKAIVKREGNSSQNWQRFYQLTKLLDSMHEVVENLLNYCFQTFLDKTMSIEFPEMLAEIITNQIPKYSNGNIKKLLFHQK
In short: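 HeLa GR-bla reporter line; cells pre-incubated 4 h, compound in DMSO 18 h at 37 C; LiveBLAzer B/G FRET substrate 2 h RT; fluorescence intensity read-out.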

[17] = qHTS assay for small molecules that induce genotoxicity in human embryonic kidney cells expressing luciferase-tagged ATAD5 - cell viability (AID 651634; calls by dose curve; note: nearly all actives have a fitted effect of over 25% in size)
In short: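 HEK293T ATAD5-luc cells, 2,000/well; compound 15.5 hr, 37C/5% CO2; CellTiter-Fluor 30 min, 37C; fluorescence read.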

[18] = qHTS assay for small molecule disruptors of the mitochondrial membrane potential - cell viability (AID 720634; calls by dose curve;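 note: human HepG2 liver cancer cells; series mostly up to about 83 µM; nearly all actives have a fitted effect of over 20% in size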)
In short: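 Luminescence from CellTiter-Glo (ATP content) gave viability in HepG2 cells, read in the same wells as the MMP dye assay after 1 hr compound exposure at 37 C.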

[19] = target: Glucocorticoid receptor (Homo sapiens) (UniProt P04150); assay: qHTS assay to identify small molecule antagonists of the glucocorticoid receptor (GR) signaling pathway (AID 720692; active = well fitted inhibition curve with a large enough effect in the signal ratio in the repeat runs, not every such curve was filed as active; the % refers to the signal ratio)
In short: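 Read-out: beta-lactamase FRET substrate fluorescence, 2 h at room temperature, in HeLa cells stably carrying a GRE-driven bla reporter. Compounds were co-incubated with 5 nM dexamethasone agonist (final) for 18 h at 37 C.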

Structure (SMILES): O=c1[nH]nc(-c2ccc([N+](=O)[O-])o2)o1
- Potency [1]: inactive
- Potency [2]: inactive
- Potency [3]: 43.3 µM (active)
- outcome [4]: inactive
- outcome [5]: inactive
- Potency [6]: inactive
- outcome [7]: inactive
- outcome [8]: inactive
- Potency [9]: inactive
- outcome [10]: inactive
- outcome [11]: inactive
- outcome [12]: inactive
- outcome [13]: inactive
- outcome [14]: inactive
- outcome [15]: inactive
- Potency [16]: inactive

Structure (SMILES): c1ccc(-c2ccc(-c3ccccc3)cc2)cc1
- Potency [17]: inactive
- Potency [18]: inactive
- fluorescence, % of fluorescein control [5]: -0.0708% [at 18.6 µM]
- fluorescence, % of triamterene [6]: -0.0124% [at 18.6 µM]
- fluorescence, % of fluorescent control [7]: 0.554% [at 18.6 µM]
- fluorescence, % of fluorescein [8]: 0.0075% [at 18.6 µM]
- fluorescence, % of fluorescent control [9]: -0.0624% [at 18.6 µM]
- activity change [10]: -0.0551% [at 18.6 µM]
- fluorescence, % of fluorescent control [11]: -0.201% [at 18.6 µM]
- fluorescence, % of Rose Bengal [12]: -0.0264% [at 18.6 µM]
- fluorescence, % of fluorescent control [13]: 0.0163% [at 18.6 µM]
- fluorescence, % of fluorescein control [14]: -0.0394% [at 18.6 µM]
- fluorescence, % of fluorescent control [15]: -0.024% [at 18.6 µM]
- Potency [16]: inactive
- Potency [19]: inactive

Structure (SMILES): O=c1c2ccccc2oc2ccccc12
- Potency [1]: inactive
- Potency [17]: inactive
- Potency [18]: inactive
- Potency [3]: inactive
- outcome [4]: inactive
- outcome [5]: inactive
- Potency [6]: inactive
- outcome [7]: inactive
- outcome [8]: inactive
- Potency [9]: inactive
- outcome [10]: inactive
- outcome [11]: inactive
- outcome [12]: inactive
- outcome [13]: inactive
- outcome [14]: inactive
- outcome [15]: inactive
- Potency [16]: inactive
- Potency [19]: inactive

Structure (SMILES): CC(=O)Oc1cccc2c1C(=O)c1c(OC(C)=O)cc(C(=O)O)cc1C2=O
- Potency [1]: inactive
- Potency [2]: inactive
- Potency [18]: inactive
- Potency [3]: 13.3 µM (active)
- outcome [4]: inactive
- outcome [5]: inactive
- Potency [6]: inactive
- outcome [7]: inactive
- outcome [8]: inactive
- Potency [9]: inactive
- outcome [10]: inactive
- outcome [11]: inactive
- outcome [12]: inactive
- outcome [14]: inactive
- outcome [15]: inactive
- Potency [19]: inactive

Structure (SMILES): CCCCCCCCCCCCSCCOCCO
- Potency [1]: inactive
- Potency [2]: inactive
- Potency [18]: inactive
- Potency [3]: inactive
- outcome [5]: inactive
- Potency [6]: inactive
- outcome [7]: inactive
- outcome [8]: inactive
- Potency [9]: inactive
- outcome [10]: inactive
- outcome [11]: inactive
- outcome [12]: inactive
- outcome [13]: inactive
- outcome [14]: inactive
- outcome [15]: inactive
- Potency [16]: inactive
- Potency [19]: inactive

Structure (SMILES): N#Cc1ccc(CC(=O)c2cccc(C(F)(F)F)c2)cc1
- Potency [1]: inactive
- Potency [2]: inactive
- Potency [17]: inactive
- outcome [4]: inactive
- outcome [5]: inactive
- outcome [7]: inactive
- outcome [8]: inactive
- Potency [9]: inactive
- outcome [10]: inactive
- outcome [11]: inactive
- outcome [12]: inactive
- outcome [14]: inactive
- outcome [15]: inactive
- Potency [16]: inactive
- Potency [19]: inactive

Structure (SMILES): CC(C(=O)O)c1ccc(/C=C2\CCCCC2=O)cc1 (stereo not drawn)
- Potency [2]: inactive
- Potency [17]: inactive
- Potency [18]: inactive
- outcome [4]: inactive
- outcome [5]: inactive
- outcome [7]: inactive
- outcome [8]: inactive
- Potency [9]: inactive
- outcome [10]: inactive
- outcome [11]: inactive
- outcome [12]: inactive
- outcome [13]: inactive
- outcome [14]: inactive
- outcome [15]: inactive

Structure (SMILES): CC(C)=CCC[C@H](C)CCO
- Potency [1]: inactive
- Potency [17]: inactive
- Potency [18]: inactive
- outcome [4]: inactive
- outcome [5]: inactive
- Potency [6]: inactive
- outcome [7]: inactive
- outcome [8]: inactive
- Potency [9]: inactive
- outcome [10]: inactive
- outcome [11]: inactive
- outcome [12]: inactive
- outcome [13]: inactive
- outcome [14]: inactive
- outcome [15]: inactive

Structure (SMILES): CCOCCn1c(N2CCCN(C)CC2)nc2ccccc21
- Potency [1]: inactive
- Potency [17]: inactive
- Potency [3]: inactive
- outcome [4]: inactive
- outcome [5]: inactive
- Potency [6]: inactive
- outcome [7]: inactive
- outcome [8]: inactive
- Potency [9]: inactive
- outcome [10]: inactive
- outcome [11]: inactive
- outcome [12]: inactive
- outcome [13]: inactive
- outcome [14]: inactive
- outcome [15]: inactive

Structure (SMILES): c1ccc(CN(Cc2ccccc2)Cc2ccccc2)cc1
- Potency [1]: inactive
- Potency [17]: inactive
- Potency [18]: inactive
- Potency [3]: 30.6 µM (active)
- outcome [4]: inactive
- outcome [5]: inactive
- Potency [6]: inactive
- outcome [7]: inactive
- outcome [8]: inactive
- Potency [9]: inactive
- outcome [10]: inactive
- outcome [11]: inactive
- outcome [12]: inactive
- outcome [13]: inactive
- outcome [14]: inactive
- outcome [15]: inactive
- Potency [16]: inactive
